Assay outcomes from PubChem.
Rows were chosen to be rich in hits. Some 3.6% of all compounds tested hit in one or more screens of this group.
AmpC detergent: AmpC beta-lactamase inhibition with detergent present; Potency, µM (highest dose often 114 µM), inactives show at the highest dose activity change, negative = inhibition, hits mostly inhibitors; AID 485294; AmpC hydrolysis of nitrocefin, absorbance 480 nm, 0.01% Triton; P00811; 370,000 compounds, 0.041% hits;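 also: 0% = no-compound wells and -100% = no-enzyme wells; nearly all actives have a fitted effect of over 25% in size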
Target sequence (P00811 whole entry, looked up): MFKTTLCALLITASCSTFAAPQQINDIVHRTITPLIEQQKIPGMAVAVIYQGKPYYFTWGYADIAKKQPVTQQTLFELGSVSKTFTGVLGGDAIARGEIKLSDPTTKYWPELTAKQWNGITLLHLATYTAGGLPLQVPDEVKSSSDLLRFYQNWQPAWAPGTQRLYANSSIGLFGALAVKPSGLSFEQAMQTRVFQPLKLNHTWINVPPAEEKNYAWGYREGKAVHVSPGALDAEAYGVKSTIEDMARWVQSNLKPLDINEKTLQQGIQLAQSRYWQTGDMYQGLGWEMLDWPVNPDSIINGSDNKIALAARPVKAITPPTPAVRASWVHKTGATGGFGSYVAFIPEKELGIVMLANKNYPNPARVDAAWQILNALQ
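AmpC (5.3 nM in the dispensed reagent) in 20 mM phosphate pH 7.0 with 0.01% (detergent screen) or 0.0001% Triton X-100 was preincubated with compounds for 15 min at room temperature. Nitrocefin was then added from an 800 uM solution, and hydrolysis was followed at 480 nm.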
AmpC no deterg: AmpC beta-lactamase inhibition without detergent. AmpC nitrocefin hydrolysis, absorbance 480 nm, 0.0001% Triton. Potency, µM (series often up to 57.1 µM), for the others: at the top dose activity change, negative = inhibition, usual class: inhibitors. 330,000 compounds, 0.52% hits. AID 485341;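 also: plate controls were no compound for no effect and no enzyme for full effect; nearly all actives have a fitted effect of over 20% in size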
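AmpC (5.3 nM in the dispensed reagent) in 20 mM phosphate pH 7.0 with 0.01% (detergent screen) or 0.0001% Triton X-100 was preincubated with compounds for 15 min at room temperature. Nitrocefin was then added from an 800 uM solution, and hydrolysis was followed at 480 nm.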
Sm TGR inh: S. mansoni TGR enzyme inhibition | Potency, µM (titrated, usually from 114 µM), inactives show at the top dose activity change, negative = inhibition, most hits filed as inhibitors | Q962Y6 | 360,000 compounds, 3% hits | purified TGR, DTNB reduction, TNB absorbance 405 nm; also: nearly all actives have a fitted effect of over 60% in size
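Kinetic colorimetric format: TGR-catalysed, NADPH-driven DTNB reduction monitored via TNB absorbance. Enzyme dispensed at 20 nM; compound exposure 15 min at room temperature before reaction start.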
Giardia FBPA inh-1: blocks Giardia fructose-bisphosphate aldolase activity; A8B2U2; purified Giardia FBPA; Potency, µM (doses to about 59.6 µM), inactives show at the highest dose activity, negative = inhibition, usual class: inhibitors; 290,000 compounds, 0.71% hits; also: nearly all actives have a fitted effect of over 55% in size
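Giardia FBPA (40 nM reagent) was preincubated 10 min at RT with compound (up to 57.5 uM final), then substrate plus GAPDH/TPI/NAD/arsenate coupling system with diaphorase/resazurin was added; resorufin fluorescence (525/598 nm) was read after 20 min.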
Giardia growth: Giardia lamblia growth inhibition | Giardia lamblia trophozoite growth inhibition | shares compounds with Giardia FBPA inh-1 | Potency, µM (series often up to 57.5 µM), for inactives: at the highest dose activity change, negative = inhibition, usual class: inhibitors | 1,500 compounds, 5% hits;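 also: trophozoites exposed to compound for 48 h at 37 °C; nearly all actives have a fitted effect of over 70% in size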
Mammalian tox: toxic to mammalian cells in Giardia aldolase counter-screen | shares compounds with Giardia FBPA inh-1 | Potency, µM (doses to about 57.5 µM), for inactives: at the highest dose viability change, negative = toxicity, usual class: inhibitors | 1,500 compounds, 4% hits | mammalian cell viability counter-screen, qHTS | AID 2786;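 also: Chinese hamster ovary cells used as mammalian cytotoxicity surrogate; viability measured as cellular ATP by luminescence; compound exposure lasted 48 h before reading; nearly all actives have a fitted effect of over 60% in size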
Giardia FBPA inh-2: confirmation of Giardia fructose-bisphosphate aldolase inhibitors. shares compounds with Giardia FBPA inh-1. purified Giardia aldolase enzyme activity, qHTS. Potency, µM (top dose mostly 57.5 µM), without a hit: top-dose activity change, negative = inhibition, most hits filed as inhibitors. 1,500 compounds, 5% hits; also: nearly all actives have a fitted effect of over 45% in size
Rabbit FBPA inh: blocks rabbit muscle aldolase in Giardia aldolase selectivity test. shares compounds with Giardia FBPA inh-1. Rabbit muscle FBPA enzyme inhibition, selectivity counter-screen. Potency, µM (doses to about 57.5 µM), for the others: at the highest dose activity, negative = inhibition, hits mostly inhibitors. 1,500 compounds, 4% hits; also: nearly all actives have a fitted effect of over 60% in size
Target sequence (P00883 whole entry, looked up): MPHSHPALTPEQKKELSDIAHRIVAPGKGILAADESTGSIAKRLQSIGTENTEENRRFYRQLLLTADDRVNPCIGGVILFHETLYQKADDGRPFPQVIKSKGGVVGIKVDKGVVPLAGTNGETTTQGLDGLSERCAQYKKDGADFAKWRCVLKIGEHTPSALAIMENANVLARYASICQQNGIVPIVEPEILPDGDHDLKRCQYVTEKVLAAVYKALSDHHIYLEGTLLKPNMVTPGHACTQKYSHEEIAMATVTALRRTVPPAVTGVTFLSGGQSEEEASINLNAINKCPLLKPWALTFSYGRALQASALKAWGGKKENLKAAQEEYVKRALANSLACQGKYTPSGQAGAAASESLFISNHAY
GAPDH coupling: counter-screen for Giardia aldolase inhibitors: GAPDH coupling enzyme. shares compounds with Giardia FBPA inh-1. 1,500 compounds, 6% hits. AID 2795. GAPDH coupling enzyme counterscreen, biochemical, qHTS. Potency, µM (highest dose often 57.5 µM), without a hit: at the top dose activity change, negative = inhibition, actives largely listed as inhibitors; also: nearly all actives have a fitted effect of over 55% in size
* marks the source's active call; other numbers are inactive results; ? = inconclusive; . = no result shown; [ ] = dose if it differs, or a comment. Calls follow the shape of the dose curve; as a rule, active = well fitted curve in the direction sought with a large enough effect; inconclusive = small, poorly fitted or top-dose-only effect, or another doubt; inactive = no such curve, though single readings can be large; an effect the other way counts as inactive or inconclusive. Unless noted, % is scaled to controls: 0 for no effect and ±100 for the full control effect; potency is read from the fitted curve at half-maximal effect.

SMILES	AmpC detergent	AmpC no deterg	Sm TGR inh	Giardia FBPA inh-1	Giardia growth	Mammalian tox	Giardia FBPA inh-2	Rabbit FBPA inh	GAPDH coupling
COc1ccc(CNc2ncc(-c3ccccc3)n2C)cc1	-14%	-14%	-19%	18µM*	-18%	25%	1%	1%	9%
COc1cccc(CN2CCNC(=O)C2CC(=O)N(Cc2cnn(C)c2)C(C)C)c1 (stereo unspecified)	11%	43%	?	-5%	.	.	.	.	.
C=CCn1c(SCC(=O)c2ccc(O)c(O)c2)nnc1-c1ccccc1OC	-18%	-56%	0%	3.2µM*	?	?	-19%	-18%	8%
Cn1cc(Br)c(C(=O)NC(=S)Nc2ccc(S(N)(=O)=O)cc2)n1	-4%	-23%	?	16µM*	-26%	10%	3%	9%	12%
Cc1cccc(C(=O)OCCN2CCOCC2)c1	-16%	5%	6%	14µM*	?	2%	3%	9%	9%
CCn1c(CSc2nnc(-c3ccncc3)n2CCOC)nc2cc(C(=O)O)ccc21	0%	-17%	1%	?	.	.	.	.	.
CC(Oc1ccc(F)cc1)C(O)CCN(C)C (stereo unspecified)	-12%	-15%	-1%	1%	.	.	.	.	.
Cc1cc(=O)n2nc(-c3ccccc3)sc2n1	-14%	-16%	0%	0%	.	.	.	.	.
COc1cc(CNc2ccc(N3CCCC3)cc2)cc(Cl)c1OC	8%	-11%	.	1.8µM*	-30%	-27%	18µM*	32µM*	?
CC(=O)Nc1ccc(NC(=O)C/C(C)=N/NC(N)=S)cc1	-10%	-25%	-9%	16µM*	-14%	9%	-2%	7%	4%
Cc1cccc(NC(=O)CN(C)S(=O)(=O)c2ccc3c(c2)c(=O)n(C)c(=O)n3C)c1C	11%	.	?	.	.	.	.	.	.
Cc1ccc([C@@H]2[C@@H]3C(=O)N(C)C(=O)[C@@H]3[C@]3(Cc4ccccc4)C(=O)N(Cc4ccccn4)CC(=O)N23)o1	?	-3%	?	4%	.	.	.	.	.
Cc1cccc(Cl)c1OCCCn1ccnc1	1%	-5%	1%	?	.	.	.	.	.
CO/N=C/C(C#N)c1ncc(C(F)(F)F)cc1Cl (stereo unspecified)	-1%	-18%	?	20µM*	?	7%	1%	1%	-4%
Oc1c(/C=N/c2ncn[nH]2)ccc2ccccc12	?	-13%	32µM*	8.9µM*	19%	6%	8.9µM*	40µM*	?
S=c1[nH]nc(-c2ccccc2)n1/N=C/C=C/c1ccco1	-13%	-56%	?	6%	.	.	.	.	.
NS(=O)(=O)c1ccc(NC(=S)NCc2ccc(Cl)cc2)cc1	-5%	-40%	?	16µM*	-8%[10.4 µM]	-9%	-6%	2%	9%
Cc1ccc(S(=O)(=O)N2CCCCC2)cc1NC(=O)CNCc1ccco1	-1%	28%	2%	7.9µM*	?	7%	9%	3%	1%
CCn1c(SCC(=O)c2ccc(O)c(O)c2)nnc1-c1ccccc1	-12%	-20%	-28%	2.2µM*	-20%	-15%	-27%	-29%	-1%
NS(=O)(=O)c1ccc(CCNCC#Cc2ccccc2)cc1	-16%	-22%	?	22µM*	43%	-7%	0%	-1%	9%
CCOC(=O)c1c(O)c(O)c(C(=O)OCC)n1-c1ccccc1	3%	-24%	40µM*	20µM*	19%	-7%	-16%	-27%	-18%
COc1ccc(NC(=O)CSc2nnc(NC(=O)NC3CCCCC3)s2)cc1OC	-2%	.	7%	.	.	.	.	.	.
COCCNC(=S)NNc1cccc(C(=O)O)c1	-2%	-20%	0%	8.9µM*	-1%[38.3 µM]	4%	0%	1%	-13%
Cc1cccc(S(=O)Cc2ccc(C(=O)NC3CCCCCC3)o2)c1 (stereo unspecified)	14%	.	-27%	.	.	.	.	.	.
N#CCCN(Cc1ccccc1)C(=S)NC(=O)c1ccccc1	-6%	-17%	1%	16µM*	20%	5%	5%	7%	6%
SMILES	AmpC detergent	AmpC no deterg	Sm TGR inh	Giardia FBPA inh-1	Giardia growth	Mammalian tox	Giardia FBPA inh-2	Rabbit FBPA inh	GAPDH coupling
CCCOc1ccccc1C(=O)Nc1nc2c(s1)CCCC2	21%	.	6%	.	.	.	.	.	.
CCOC(=O)/C(C(=O)Nc1ccccc1Cl)=C1/NC(C)(C)Cc2ccccc21	1%	1%	14%	-9%	.	.	.	.	.
CN(C)S(=O)(=O)c1ccc(C(=O)Nc2nnc(-c3cccs3)o2)cc1	-7%	-16%	-13%	18µM*	14µM*	-16%	-6%	-6%	-12%
CC(NC(=O)CN1C(=O)NC2(CCc3ccccc32)C1=O)c1ccc2c(c1)OCCO2 (stereo unspecified)	-21%	-16%	-2%	.	.	.	.	.	.
C=CCO/N=C(/C)c1ccc(Oc2cnccn2)cc1	10%	-2%	5%	-3%	.	.	.	.	.
COc1ccc(-c2ccc(SCC(=O)NCc3ccco3)nn2)cc1	-8%	0%	-21%	-4%	.	.	.	.	.
Cc1ccc(S(=O)(=O)NCC(=O)OCC(=O)Nc2cccc(S(=O)(=O)N3CCOCC3)c2)cc1	.	-14%	.	.	.	.	.	.	.
CCS(=O)(=O)N1Cc2ccccc2CC1C(=O)N(C)CC(=O)Nc1cccc(F)c1 (stereo unspecified)	-14%	3%	-7%	.	.	.	.	.	.
CC[C@H](C)[C@H](NC(=O)[C@H](CC(C)C)NC(=O)[C@H](CO)NC(=O)[C@H](CCC(=O)O)NC(=O)[C@H](CC(C)C)NC(=O)[C@H](Cc1ccc(O)cc1)NC(=O)[C@H](CCCCN)NC(=O)[C@H](CCCCN)NC(=O)[C@H](C)NC(=O)[C@H](CO)NC(=O)[C@H](CC(C)C)NC(=O)[C@H](CCC(N)=O)NC(=O)CNC(=O)[C@H](CC(C)C)NC(=O)[C@H](CC(C)C)NC(=O)[C@H](CCCNC(=N)N)NC(=O)[C@H](CO)NC(=O)[C@H](Cc1ccccc1)NC(=O)[C@H](CC(=O)O)NC(=O)[C@H](CO)NC(=O)[C@@H](NC(=O)[C@H](Cc1ccccc1)NC(=O)[C@@H](NC(=O)CNC(=O)[C@H](CC(=O)O)NC(=O)[C@H](C)NC(=O)[C@@H](N)Cc1cnc[nH]1)C(C)C)[C@@H](C)O)C(N)=O	.	.	.	5%	.	.	.	.	.
COCCNC(=O)NC(=O)CN1CCN(C(c2ccccc2)c2ccccc2)CC1	2%	133%	-11%	3%	.	.	.	.	.
COc1ccc(C(C)=O)cc1COC(=O)CNC(=O)c1ccc(F)cc1	-10%	-26%	?	1%	.	.	.	.	.
Cn1cnc(S(=O)(=O)N2CCC(C(=O)NCc3ccc(F)cc3)CC2)c1	2%	.	6%	.	.	.	.	.	.
O=C(O)c1ccccc1NCN1C(=O)C2CC=C(Cl)CC2C1=O (stereo unspecified)	-5%	-21%	3%	1%	.	.	.	.	.
Cc1nc2ccccc2c(=O)n1/N=C/c1ccccc1O	-7%	-13%	3%	15%	.	.	.	.	.
COC(=O)c1ccc(NC(=S)NC(=O)c2cccnc2)cc1	-6%	-12%	?	7.1µM*	-13%[38.3 µM]	-22%	1%	10%	5%
COc1ccc(C(=O)C2CCCN(C(=O)c3cccc(N4CCCC4=O)c3)C2)cc1OC (stereo unspecified)	?	36%	-31%	11%	.	.	.	.	.
Cc1[nH]c2ccccc2c1/C=N/Nc1nncn1N	5%	-12%	.	13µM*	-12%	-19%	?	?	-27%
